Assay outcomes as filed in PubChem.
D1 ag = activates the human D1 dopamine receptor; AID 504660; P21728; activation, % at 2 µM; HEK293 T-REx D1 cells, calcium flux, agonist mode; hit rate 1% among 360,000; in the data active = activation above about 30%; note: 0% is about no effect
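Inducible HEK293 T-REx D1 cells, force-coupled to calcium signalling, were plated at 4000 cells/well with tetracycline and held overnight at 30 C. After no-wash calcium dye loading, compound-evoked calcium rise over 180 s flagged agonists.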
D1 PAM = human D1 dopamine receptor positive modulation; P21728; HEK293 TREx D1 cells, calcium flux, dopamine EC20 potentiation; potentiation, % at 10 µM; hit rate 0.036% among 360,000; AID 504651; in the data active = potentiation above about 30%; note: 0% is about no effect
D3 antag = antagonists of human D3 dopamine receptor | P35462 | D3R cells, DiscoveRx beta-arrestin luminescence, antagonist mode; active compounds read low | max response, negative = inhibition, % | hit rate 2.5% among 360,000 | AID 652054; in the data active = max response below about -50%; inconclusive = no clear call, values can overlap the other calls; note: % is set by controls: 0 for no effect and ±100 for the full control effect
Target sequence (P35462 whole entry, looked up): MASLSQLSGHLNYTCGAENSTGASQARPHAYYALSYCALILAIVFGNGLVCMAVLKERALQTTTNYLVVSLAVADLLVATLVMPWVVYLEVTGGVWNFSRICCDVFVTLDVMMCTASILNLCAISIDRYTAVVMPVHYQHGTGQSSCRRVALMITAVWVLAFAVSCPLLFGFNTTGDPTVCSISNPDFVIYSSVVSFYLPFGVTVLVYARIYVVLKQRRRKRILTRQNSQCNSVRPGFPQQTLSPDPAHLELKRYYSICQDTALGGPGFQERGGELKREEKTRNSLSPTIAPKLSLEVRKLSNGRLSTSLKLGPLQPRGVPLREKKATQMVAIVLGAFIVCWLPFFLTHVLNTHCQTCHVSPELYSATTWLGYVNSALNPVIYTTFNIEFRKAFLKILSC
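Cells plated overnight at 1500 cells/well, then exposed to library compounds with dopamine controls for 90 minutes at 37 degrees C. DiscoveRx reagent added for 30–60 minutes at room temperature; luminescence read, quantitative HTS format.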
D3 ag = D3 dopamine receptor (human) agonism; P35462; D3R DiscoveRx beta-arrestin cells, luminescence, 90 min; max activation, %; hit rate 0.58% among 410,000; AID 652048; in the data active = max activation above about 30%; note: 0% is about no effect
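Agonist-mode cell screen: cells plated at 1500/well and incubated overnight at 37 °C, then exposed to library compounds for 90 min at 37 °C. Detection reagent was added for 30–60 min at room temperature, and luminescence was read.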
D1 antagonist = antagonists of human D1 dopamine receptor. P21728. HEK293 TREx D1 cells, calcium flux, dopamine EC80; active compounds read low. activity change, negative = inhibition, % at 10 µM. hit rate 3.2% among 360,000; in the data active = activity change below about -30%; note: % is set by controls: 0 for no effect and ±100 for the full control effect
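Calcium flux readout: force-coupled, inducible Hek293 Trex D1 line, cells induced overnight at 30 C with tetracycline, dye-loaded 30–90 min at RT. Antagonism scored against EC80 dopamine challenge given 180 s after compound.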
An asterisk follows results filed as active; ! = a repeat was not active. Sampled rows, rich in hits. Any-hit rate of the full collection: about 6.1%.

For C=C(C)Cn1c(SCC(=O)c2ccccc2)nc2sc3c(c2c1=O)CCCC3 the results were D1 ag 1, D1 PAM -2, D3 ag 1 and D1 antagonist -1.
O=[N+]([O-])c1ccc(-c2csc(Nc3ccccc3)[n+]2Cc2ccccc2)cc1 was read as D1 ag 5, D1 PAM -5, D3 antag 19, D3 ag 2 and D1 antagonist -41*.
Screening O=c1c2cc(Br)ccc2nc(-c2cccc(C(F)(F)F)c2)n1O returned D1 ag 62*, D1 PAM 4, D3 antag inconclusive, D3 ag 8 and D1 antagonist 3.
Screening CN(NC(=O)Nc1ccc(Cl)cc1)c1ncc(C(F)(F)F)cc1Cl returned D3 antag inconclusive and D3 ag -11.
Screening O=[N+]([O-])c1ccccc1-c1ccc(CN2CCN(c3ccccc3)CC2)o1 returned D1 ag 0, D1 PAM -9, D3 antag -58*, D3 ag 0 and D1 antagonist -33*.
CN(C(=O)CSc1nc2ccccc2n1CC(=O)NCc1ccc(F)cc1)c1ccc(F)cc1 was read as D1 ag 11, D1 PAM 0, D3 ag -12 and D1 antagonist -32*.
`CC(C)[C@@H](C(=O)N[C@@H](C(=O)O)c1ccccc1)N1C(=O)N2CCc3c([nH]c4ccccc34)[C@@]2(C)C1=O` gave D1 ag 3, D1 PAM 3, D3 antag 0, D3 ag 0 and D1 antagonist 0.
For COc1ccc(C(c2sc3nc(C)nn3c2O)N2CCN(Cc3ccccc3)CC2)cc1OC (centres undefined) the results were D1 ag 2, D1 PAM -11, D3 antag 6, D3 ag 0 and D1 antagonist -51*.
CCOC(=O)c1sc(NC(=O)Nc2cccc(Cl)c2)cc1C was read as D1 ag 9, D1 PAM -15, D3 antag -6, D3 ag 7 and D1 antagonist -46*.
`O=C(Nc1cc(Cl)cc(Cl)c1)c1ccc(F)c(S(=O)(=O)NC2CCCC2)c1` gave D1 ag 5, D1 PAM 4, D3 ag -5 and D1 antagonist -4.
For CCc1ccccc1NC(=O)c1cccc(NC(=O)/C=C/c2ccco2)c1 the results were D1 ag 9, D1 PAM -18, D3 antag 10, D3 ag 7 and D1 antagonist -36*.
`Cc1ccc(NCC(=O)Nc2ccc(Br)cc2)cc1C` gave D1 ag 5, D1 PAM -7, D3 antag 2, D3 ag 2 and D1 antagonist -48*.
`COC(=O)c1ccccc1NC1c2ccccc2C(=O)N1c1cccnc1` (centres undefined) gave D1 ag 4, D1 PAM 0, D3 antag -13, D3 ag -6 and D1 antagonist 21.
Cc1cnc(NC(=O)C2=C(O)c3ccccc3S(=O)(=O)N2C)s1 was read as D1 ag 3, D1 PAM -5, D3 antag inconclusive, D3 ag -29 and D1 antagonist -52*!.
COc1ccc(Nc2nc(N)c(C(=O)c3ccc(OC)cc3)s2)cc1 was read as D1 ag 13, D1 PAM 7, D3 antag -24, D3 ag -7 and D1 antagonist 17.
Screening CN1CC[C@]2(CCN3CCc4c(oc5ccccc45)[C@@H]3C2)N(C)C1=O returned D1 ag -1, D1 PAM -5, D3 antag -58*, D3 ag -43 and D1 antagonist -10.
For COc1ccccc1C(=O)COC(=O)C(NC(=O)Cc1ccccc1)C(C)C (centres undefined) the results were D3 antag 2 and D3 ag -5.
`O=C(/C=C/c1ccc(Cl)cc1Cl)NC(=S)Nc1ccccn1` gave D1 ag 3, D1 PAM -6, D3 antag 11, D3 ag -1 and D1 antagonist -44*.
CSc1cccc(CN2CCN(Cc3ccccc3)C(CCO)C2)c1 (centres undefined) was read as D1 ag 8, D1 PAM -6, D3 antag -54*, D3 ag 0 and D1 antagonist 9.
O=C(CN1CCC(C(=O)c2ccc(F)cc2)CC1)NCc1ccccc1F was read as D1 ag 6, D1 PAM -10, D3 antag -79*, D3 ag -25 and D1 antagonist -9.
CCCC(=O)N1CCC1(C)C(=O)NCc1ccccc1SC (centres undefined) was read as D3 antag 7 and D3 ag -7.
CCN(CC)CCSc1nnc2c3ccccc3n(Cc3ccccc3)c2n1 was read as D1 ag 4, D1 PAM -1, D3 antag -93*, D3 ag -23 and D1 antagonist -4.
Screening O=[N+]([O-])c1ccccc1OCCCN1CCc2ccccc2C1 returned D1 ag 2, D1 PAM -15, D3 antag -103*, D3 ag -21 and D1 antagonist -26.
COc1ccc(NC(=O)N2CCCc3ccccc32)cc1OC was read as D1 ag 0, D1 PAM 1, D3 antag 1, D3 ag 3 and D1 antagonist -55*.
`Cc1nn(CCC(=O)NC(C)C)c(=O)c2nn(-c3ccccc3)c(C)c12` gave D1 ag 0, D1 PAM 1, D3 ag 8 and D1 antagonist -1.
Screening COc1ccc(N2CCN(C(c3cccc(OC)c3OC)c3nnnn3C3CCCC3)CC2)cc1 (centres undefined) returned D1 ag 1, D1 PAM 0, D3 antag -20, D3 ag -13 and D1 antagonist -1.
Screening Cc1coc2cc3oc(=O)cc(C)c3cc12 returned D1 ag 2, D1 PAM -4, D3 antag 30, D3 ag -4 and D1 antagonist 5.
CC(=O)n1c2ccccc2c2c1c1ccccc1n2C was read as D1 ag 2, D1 PAM 1, D3 antag -56*, D3 ag 13 and D1 antagonist -13.
For O=C(C[C@H]1C[C@H](C(=O)N2CCOCC2)[C@@]2(CCC3CCCC3)c3[nH]c4ccc(Cl)cc4c3CCN2C1=O)NCC12CC3CC(CC(C3)C1)C2 the results were D3 antag 1 and D3 ag -10.
